Among all 16,000 compounds or so, about 5,100 (32%) were called active. About 25% were inconclusive and are not listed. Some of the results follow. Values without a mark were called inactive. The call rests on the fitted dose curve; in most records, active means well fitted curve in the direction sought with a large enough effect; inconclusive means small, poorly fitted or top-dose-only effect, or effect the other way; inactive means no such curve, though single readings can be large or run the other way.
On the % scale 0 is the no-effect control and ±100 the full control effect.

For the assay, the target named is Cytochrome P450 3A4 (Homo sapiens) (UniProt P08684). Put plainly: Cytochrome panel assay with activity outcomes. The note with it: recombinant CYP, pro-luciferin dealkylation, luminescence, p450-cyp3a4; series mostly up to 57.1 µM; activity, negative = inhibition: at the top concentration.
Chain of Cytochrome P450 3A4 (Homo sapiens) (P08684 whole entry, looked up): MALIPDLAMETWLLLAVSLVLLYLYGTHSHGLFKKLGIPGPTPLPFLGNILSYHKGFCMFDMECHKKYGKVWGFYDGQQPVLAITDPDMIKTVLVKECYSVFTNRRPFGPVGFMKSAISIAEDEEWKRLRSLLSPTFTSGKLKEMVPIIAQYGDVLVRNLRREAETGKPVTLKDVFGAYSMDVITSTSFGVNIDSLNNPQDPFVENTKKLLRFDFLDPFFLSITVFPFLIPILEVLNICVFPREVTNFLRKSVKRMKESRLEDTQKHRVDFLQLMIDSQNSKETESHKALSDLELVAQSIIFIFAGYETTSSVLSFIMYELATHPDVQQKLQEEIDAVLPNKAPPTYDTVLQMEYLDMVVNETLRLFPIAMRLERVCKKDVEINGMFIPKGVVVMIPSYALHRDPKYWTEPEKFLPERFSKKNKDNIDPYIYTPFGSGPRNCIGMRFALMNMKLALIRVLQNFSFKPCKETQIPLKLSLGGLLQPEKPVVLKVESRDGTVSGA
The AC50 is the midpoint of the concentration-response curve, whichever way the signal moves. With `Cn1c(-c2ccc(Br)cc2)cnc1NCc1cccnc1`, the AC50 was 3.98 µM (active). Turning to `O=C(NCc1ccco1)c1nc2c(nnn2Cc2cccc(Cl)c2)c(=O)[nH]1`, the “activity, negative = inhibition” value was 14.3%.

On to `CN(C)c1ccc(-c2nccc(NCc3cccs3)n2)cc1`, for which the concentration at half-maximal activity (AC50) is 12.6 µM (active). With `Cc1onc(-c2ccccc2Cl)c1C(=O)Nc1nnc(Cc2ccc(Cl)cc2)s1`, the concentration at half-maximal activity (AC50) was 3.16 µM (active). `CCOC(=O)c1ccc(S(=O)(=O)N2CCN(C)CC2)cc1`: the “activity, negative = inhibition” value is -17.5%. Take `Cc1[nH]n(C(C)(C)C)c(=O)c1Sc1ccc(Cl)cc1`: the half-maximal activity concentration (AC50) was 15.8 µM (active).

For `O=S(=O)(N/N=C\C=C\c1ccccc1)c1ccc(Br)cc1`, the AC50 is 14.1 µM (active). Consider `Clc1ccccc1NN(Cc1ccncc1)c1ccccc1Cl`, for which the concentration at half-maximal activity (AC50) is 0.251 µM (active). With `CCOC(=O)c1c(NC(=O)c2c(Br)cnn2C)c(C#N)nn1-c1ccccc1`, the “activity, negative = inhibition” value was 15.3%. Regarding `O=c1c(-c2cc(F)cc(F)c2)nc2cnc(N3CCOCC3)nc2n1C[C@H]1CCCO1`, the “activity, negative = inhibition” value was 6.88%. Regarding `CN(Cc1ccco1)c1ncnc2ccc(-c3ccccc3C(F)(F)F)cc12`, the AC50 was 15.8 µM (active).

For `COc1ccc(OC)c(NC(=O)c2cc3n(n2)C(C(F)(F)F)CC(c2ccc4c(c2)OCO4)N3)c1` (centres undefined), the AC50 was 3.98 µM (active). Take `CC(C)OP(=O)(OC(C)C)C(NC(=O)c1ccc(Br)cc1)c1ccccc1` (centres undefined): the AC50 is 11.2 µM (active). On to `C=C1c2cccc(O)c2C(O)=C2C(=O)[C@@]3(O)C(O)=C(C(N)=O)C(=O)[C@@H](N(C)C)[C@@H]3[C@@H](O)[C@H]12`, for which the activity, negative = inhibition is -10.9% [at 25.6 µM]. The same measure, in the same setting: the figure for `CCNc1ncc2nc(-c3ccc(OC)cc3)c(=O)n(Cc3ccc(F)cc3)c2n1` is -15%. Same read-out and setting: for `COc1ccc(NC(=O)c2ccc(-c3ccc(-c4noc(C)n4)cc3C)cc2)cc1N1CCN(C)CC1` the value was -16.4%; for `CS(=O)(=O)N1CCC2(CC1)CN(C(=O)Nc1ccccc1)C2`, -13%.

In the case of `COc1ccc(O[C@H]2C=C[C@@H](c3ccccc3)O[C@@H]2CO/N=C\[C@@H](C)[C@H](OCc2ccccc2)C(C)C)cc1`, the AC50 was 3.98 µM (active). For `O=C(Nc1ccc2ncccc2c1)Nc1ccc2ncccc2c1`, the activity, negative = inhibition is -24.8% [at 11.4 µM]. Regarding `CCOC(=O)c1cncc(C(=O)O)c1`, the activity, negative = inhibition was 1.77% [at 2.29 µM]. Regarding `O=C(Nc1ccccc1)c1cc(-n2cnnc2)ccc1Cl`, the “activity, negative = inhibition” value was 14.9%.

In the case of `Cc1ccc(CNC(=O)CCNS(=O)(=O)c2ccc3c(c2)c(=O)n(C)c(=O)n3C)cc1`, the AC50 is 1.78 µM (active). With `CC(C)(C)NC[C@@H](O)COc1ccccc1C1CCCC1`, the activity, negative = inhibition is -7.01% [at 25.6 µM]. With `CCS(=O)(=O)c1ccc2c(c1)N(S(C)(=O)=O)CC(C(=O)NCCOC)O2` (centres undefined), the “activity, negative = inhibition” value is -7.69%. Same read-out and setting: the figure for `O=C(CCc1nc(-c2ccccc2)no1)NCCc1ccccc1` is -16.7%; for `O=C1COC(c2ccccc2O)=NN1CCCN1CCCC1` it is -10.8% [at 11.4 µM].

Consider `CCN(CC)c1ccc(SS(=O)(=O)O)cc1`, for which the “activity, negative = inhibition” value was 22.8%.

As to `COc1ccc(-c2csc(NC(=O)CCn3cnc4ccccc4c3=O)n2)cc1OC`, the AC50 is 11.2 µM (active). The same measure, in the same setting: for `C[C@@H](C(=O)Nc1ccc2ccccc2c1)[C@H]1C[C@]1(C)[C@H](NC(=O)Oc1ccc(F)cc1)c1ccccc1` the value was 0.794 µM (active). As to `O=C(O)c1ccc(NS(=O)(=O)Cc2ccccc2)cc1`, the activity, negative = inhibition was -11.2% [at 11.4 µM]. Take `FC(F)(F)c1ccccc1-c1nccc(NCCN2CCOCC2)n1`: the AC50 is 15.8 µM (active). Same read-out and setting: the figure for `Cc1cc(C)n2nc(SCc3cc(=O)oc4ccc5ccccc5c34)nc2n1` is 2.24 µM (active). On to `Cc1ccc(C(=O)NC(=S)Nc2ccc3c(c2)OCCO3)c(C)c1`, for which the AC50 was 28.2 µM (active). On to `Cc1ccc(NC(=O)c2sc3ccccc3c2Cl)nc1`, for which the “activity, negative = inhibition” value is -27.9%. Regarding `Cc1ccc(CN2CC34C=CC(O3)C(C(=O)NCc3ccc5c(c3)OCO5)C4C2=O)cc1` (centres undefined), the AC50 is 0.251 µM (active). With `COc1cc(CN2CCCCC2)cc2cc(C(=O)O)c(=O)oc12`, the activity, negative = inhibition is -36.8% [at 11.4 µM]. Turning to `N/C(=N\O)C1COc2ccccc2O1` (centres undefined), the “activity, negative = inhibition” value was -12.1%. Same read-out and setting: the figure for `O=C(O)c1cc(=O)[nH]c(SCc2ccccc2)n1` is 0.661% [at 11.4 µM]; for `NS(=O)(=O)c1ccc(N=C2C(=O)Nc3ccccc32)cc1` it is -12.5% [at 11.4 µM]; for `Cc1nc(SCC(=O)c2ccc(F)cc2)c([N+](=O)[O-])[nH]1` it is 5.95% [at 2.29 µM]. The same measure, in the same setting: the figure for `CC1CCN(CC(=O)Nc2cccc([N+](=O)[O-])c2)CC1` is -1.85%. The same measure, in the same setting: for `CCC(C)NC(=O)c1ccccc1NC(=O)Nc1ccccc1` (centres undefined) the value was -20%.

Consider `Cc1c(Cl)c(S(N)(=O)=O)cc(S(N)(=O)=O)c1NC(=O)c1ccc(Cl)cc1`, for which the activity, negative = inhibition is 3.55% [at 11.4 µM]. In the case of `CC1(C)CC(=O)C2=C(C1)Oc1nc3ccccc3cc1C2C(C#N)C#N` (centres undefined), the half-maximal activity concentration (AC50) is 14.1 µM (active).

As for `CCCOc1ccc(Cn2c(C)nc([N+](=O)[O-])c2SCC(O)COC)cc1[N+](=O)[O-]` (centres undefined), the half-maximal activity concentration (AC50) was 14.1 µM (active). Same read-out and setting: the figure for `O=C(CSc1nc2ccccc2c(=O)n1CCCC(=O)N1CCCC1)NCc1ccco1` is 6.31 µM (active); for `COc1cc(C2C(C#N)=C(N)N(Nc3ccccc3)C3=C2C(=O)CC(C)(C)C3)ccc1OCc1cccc(F)c1` (centres undefined) it is 2.51 µM (active).

For `Cc1nonc1NCn1nnc2ccccc21`, the “activity, negative = inhibition” value was 2.63%. For `CC(C)NC(=O)N1CC2(CCN(C(=O)c3ccco3)CC2)C1`, the “activity, negative = inhibition” value was -0.152%. The same measure, in the same setting: the figure for `O=C(NNS(=O)(=O)c1ccc(Cl)cc1)NC1CCCCC1` is 14.5%; for `CCOC(=O)C(=CNCC(=O)O)C(=O)OCC` it is 0.794%; for `COc1ccc(/C=N/n2c(C)nnc2C)c(OC)c1` it is -26.8%. In the case of `Cn1c(=O)cc(SCC(=O)NCCN2CCN(c3ccccc3F)CC2)c2cc(Cl)ccc21`, the concentration at half-maximal activity (AC50) is 14.1 µM (active). In the case of `COc1cccc(Cn2nnc3c(=O)[nH]c(C4CCCN(C(=O)c5ccccc5Cl)C4)nc32)c1` (centres undefined), the half-maximal activity concentration (AC50) is 2 µM (active). Consider `CCOCCCn1cnc2c([nH]c3cc(OC)ccc32)c1=O`, for which the “activity, negative = inhibition” value is -26.5%. For `O=C(C1CCCN(S(=O)(=O)c2cccc3nsnc23)C1)N1CC=C(c2ccccc2)CC1` (centres undefined), the AC50 is 6.31 µM (active). On the same count and under the same terms, the figure for `COc1ccc(CCNC(=O)c2nnn(CC(=O)Nc3ccccc3C)c2N)cc1OC` is 12.6 µM (active).

For `c1ccc(-c2ccc(C3=Nn4c(Cn5nnc6ccccc65)nnc4SC3)cc2)cc1`, the activity, negative = inhibition was -11.6% [at 2.29 µM]. On the same count and under the same terms, for `Cc1c(NC(C)C)c(=O)n(-c2ccccc2)n1C` the value was -9.46% [at 25.6 µM].

The values are drawn from PubChem BioAssay AID1851 (National Center for Advancing Translational Sciences (NCATS), 2009).
